Sfp inh = qHTS Assay for Inhibitors of Bacillus subtilis Sfp phosphopantetheinyl transferase (PPTase); actives 3.5% (n = 310,000); Potency, µM, for the others: largest response in the series, negative = inhibition, usual class: inhibitors; Biochemical Sfp PPTase activity, qHTS; active = well fitted curve in the direction sought with a large enough effect; inconclusive = small, poorly fitted or top-dose-only effect, or another doubt; inactive = no such curve, though single readings can be large; an effect the other way counts as inactive or inconclusive;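 also: the enzyme is Sfp with the accession as filed and its product quenches rhodamine fluorescence; potency is read from the fitted curve at half-maximal effect; 0% = enzyme reaction without inhibitor and -100% = no enzyme wells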
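Fluorescence-quenching assay with 15 nM Sfp, 5 uM rhodamine-CoA and 12.5 uM BHQ-2-labelled ybbR peptide in pH 7.6 Hepes/MgCl2 buffer. Enzyme was pre-incubated with compound for 15 min at room temperature. Rate was taken from the 30-min fluorescence change (525/598 nm).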
NPSR antag = qHTS Assay for Antagonists of the Neuropeptide S Receptor: cAMP Signal Transduction; CHO-NPSR cells, cAMP TR-FRET, antagonist mode; Potency, µM (titrated, usually from 38.3 µM), for inactives: at the highest dose activity change, negative = inhibition, actives largely listed as inhibitors; Q6W5P4; actives 1% (n = 220,000); active = well fitted curve in the direction sought with a large enough effect; inconclusive = small, poorly fitted or top-dose-only effect, or another doubt; inactive = no such curve, though single readings can be large; an effect the other way counts as inactive or inconclusive; also: potency is read from the fitted curve at half-maximal effect; nearly all actives have a fitted effect of over 50% in size
KDM4E inh = qHTS Assay for Inhibitors of Human Jumonji Domain Containing 2E (JMJD2E); Lysine-specific demethylase 4E (Homo sapiens), B2RXH2; JMJD2E catalytic domain, FDH-coupled NADH fluorescence (FDH is formaldehyde dehydrogenase); Potency, µM (top dose mostly 57.1 µM), for the others: at the highest dose activity change, negative = inhibition, most hits filed as inhibitors; actives 1.6% (n = 230,000);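 also: potency is read from the fitted curve at half-maximal effect; 0% = wells with enzyme and -100% = buffer wells without enzyme; nearly all actives have a fitted effect of over 50% in size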
ALDH1A1 block = qHTS Assay for Inhibitors of Aldehyde Dehydrogenase 1 (ALDH1A1); Aldehyde dehydrogenase 1A1 (Homo sapiens), P00352; Purified ALDH1A1, NADH fluorescence, propionaldehyde substrate; Potency, µM (highest dose often 75.3 µM), without a hit: at the top dose activity, negative = inhibition, actives largely listed as inhibitors; actives 7.3% (n = 220,000);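 also: potency is read from the fitted curve at half-maximal effect; plate controls were no enzyme wells and a reference inhibitor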
Target sequence (P00352 whole entry, looked up): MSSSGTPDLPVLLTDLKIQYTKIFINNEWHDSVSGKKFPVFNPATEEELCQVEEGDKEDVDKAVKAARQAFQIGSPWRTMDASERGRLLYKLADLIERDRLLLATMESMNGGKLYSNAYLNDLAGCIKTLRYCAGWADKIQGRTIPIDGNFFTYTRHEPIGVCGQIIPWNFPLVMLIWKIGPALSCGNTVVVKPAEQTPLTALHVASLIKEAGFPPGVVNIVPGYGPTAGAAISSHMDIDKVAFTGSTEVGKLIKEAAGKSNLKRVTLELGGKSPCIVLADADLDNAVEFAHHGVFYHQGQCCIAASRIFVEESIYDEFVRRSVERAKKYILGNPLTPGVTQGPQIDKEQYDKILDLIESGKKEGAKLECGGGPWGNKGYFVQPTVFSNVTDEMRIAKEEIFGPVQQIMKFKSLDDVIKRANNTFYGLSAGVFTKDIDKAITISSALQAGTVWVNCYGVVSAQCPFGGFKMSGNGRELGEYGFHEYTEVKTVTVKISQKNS
Coupling enz = qHTS Assay for Inhibitors of Fructose-1,6-bisphosphate Aldolase from Giardia Lamblia: Coupling assay counterscreen. coupling enzyme system counterscreen, AmpLite Red fluorescence. activity change, negative = inhibition, % at 58.2 µM, hits read low. actives 0.67% (n = 290,000). AID 2472, 2010; in the data active = activity change below about -30%
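Counterscreen of the coupled detection system alone, without aldolase: glyceraldehyde-3-phosphate coupling enzymes plus AmpLite Red readout. Compounds at 57.5 uM final, 10 min RT preincubation, 20 min RT reaction, fluorescence 525/598 nm.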
GoLoco inh red = qHTS Assay for Inhibitors of RGS12 GoLoco Motif Activity (Red Fluorophore). Gai1:RGS12 GoLoco peptide FP, rhodamine, 10 min. Potency, µM (highest dose often 61.6 µM), for the others: at the top dose activity, negative = inhibition, usual class: inhibitors. actives 0.44% (n = 230,000). AID 880, 2007; active = well fitted inhibition curve with a large enough effect, not every such curve was filed as active; inactive = no such curve, though single readings can be large or run the other way; also: potency is read from the fitted curve at half-maximal effect; nearly all actives have a fitted effect of over 30% in size
An asterisk follows results filed as active; ? = inconclusive; . = no result given; [ ] = remark or other dose. Most compounds without a hit are left out; they make up all but 8.5% or so of the library. Unless noted, calls follow the shape of the dose curve; as a rule, active = well fitted inhibition curve with a large enough effect (not every such curve was filed as active); inconclusive = small, poorly fitted or top-dose-only effect, or another doubt; inactive = no such curve, though single readings can be large or run the other way. Unless noted, % is scaled to controls: 0 for no effect and ±100 for the full control effect.

SMILES	Sfp inh	NPSR antag	KDM4E inh	ALDH1A1 block	Coupling enz	GoLoco inh red
Cn1c(SCc2nc3ccccc3c(=O)[nH]2)nc2ccccc21	3.9%	3.2%	?	?	0.2	11.9%
Cc1c(C(c2ccc(N(C)C)cc2)c2c(C)n(C)n(-c3ccccc3)c2=O)c(=O)n(-c2ccccc2)n1C	-14.2%	-11.1%	-13.5%	17.8µM*	-20.3	13.3%
Oc1ccccc1-n1c(-c2ccccc2)ccc1-c1ccccc1	-21.4%	-57.5%	?	.	-1.2	1.0%
CCOc1cc(CNc2ccc3c(c2)CCC3)ccc1OC	4.4%	8.6%[46.1 µM]	?	20µM*	-5.0	-1.6%
Cc1ccc(C(=O)CSc2nnc(CNc3ccc(C)cc3C)n2Cc2ccco2)cc1	4.5%	?	-3.5%	22.4µM*	0.1	7.6%
COc1cc(C2NC(C(=O)O)CS2)ccc1OCc1ccccc1C#N (configuration not stated)	17.8µM*	-7.0%[46.1 µM]	-24.9%	8.91µM*	2.7	-27.2%
O=C(/C=C/c1ccco1)N(Cc1ccc(Cl)cc1)C1CCS(=O)(=O)C1 (configuration not stated)	25.1µM*	-4.9%	-4.1%	.	2.6	5.7%
COc1cc2c(C(=O)N3CCN(Cc4ccc5c(c4)OCO5)CC3)cn(C)c(=O)c2cc1OC	-3.5%	-15.8%[46.1 µM]	?	2.51µM*	5.6	-9.4%
CC(/C=N/n1c(-c2ccco2)n[nH]c1=S)=C\c1ccccc1	?	-26.9%	?	-4.5%	3.0	3.8%
CCN(C(=O)c1cnc(N2CCN(c3ncccn3)CC2)c2ccccc12)c1cccc(Cl)c1	39.8µM*	?	?	?	-9.0	1.5%
O=C(CS(=O)(=O)c1cn(CC(=O)N2CCOCC2)c2ccccc12)Nc1ccccc1	6.7%	19.4%	0.1%	?	1.6	-7.6%
Cc1ccc(S(=O)(=O)N2c3ccccc3OCC2c2ccccc2)cc1 (configuration not stated)	4.4%	-22.7%[46.1 µM]	10.3%	10.4%	-16.2	-17.5%
COc1ccc(NC(=O)Nc2cccs2)cn1	56.2µM*	.	.	.	-2.5	.
CCOC(=O)C1=C(C)Nc2ccccc2N=C1NC(=O)c1cccc(S(=O)(=O)N(C)C)c1	4.9%	-13.4%[46.1 µM]	3.2%	0.2%	4.5	4.9%
CCCc1cc(O)c2c(C)cc(=O)oc2c1	-2.5%	19.7%[46.1 µM]	-8.6%	15.8µM*	2.6	-5.5%
O=c1sc(N2CCN(c3ccccc3F)CC2)nc2ccsc12	?	?	-9.5%	?	0.1	-7.9%
COc1ccc(CCNC(=O)C2CCC(=O)N(CC3CCCCC3)C2)cc1 (configuration not stated)	2.3%	.	.	.	3.1	.
CC1CCN(S(=O)(=O)c2cnc(Cl)c(Br)c2)CC1	-1.9%	-10.4%	-15.9%	0.126µM*	4.4	10.5%
O=C(CSCc1ccccn1)Nc1ccccc1	11.2%	-6.4%[46.1 µM]	-0.6%	7.1%	2.4	-4.2%
O=C1/C(=C\c2ccco2)SC(=S)N1c1ccccc1	?	-19.5%	20µM*	8.91µM*	-5.8	70.2%
CC(C)NC(=O)c1cc(-c2ccco2)nn1-c1ccc(Cl)cc1	10µM*	-28.3%[46.1 µM]	-25.6%	28.2µM*	.	2.5%
CCCCCCCCCCC1=C(C)C(=O)C(OC)=C(OC)C1=O	-16.4%	.	.	?	-44.3*	0.8%
CN(C)S(=O)(=O)c1cccc(-n2sc3ccccc3c2=O)c1	1.58µM*	-16.2%	3.55µM*	0.224µM*	3.9	14.1µM*
CCNC(=O)NC(=O)CN(C)c1ccccc1	10.2%	16.0%	1.8%	-1.5%	1.3	-4.4%
COC(=O)c1cc(S(=O)(=O)NCC2CCN(Cc3cccc(Cl)c3)CC2)c[nH]1	14.4%	.	.	.	.	.
SMILES	Sfp inh	NPSR antag	KDM4E inh	ALDH1A1 block	Coupling enz	GoLoco inh red
CCCN1CCCC(c2cccc(S(C)(=O)=O)c2)C1 (configuration not stated)	-15.9%	.	.	.	-6.6	.
N#CC1=C(N)N(c2ccc(Cl)c(Cl)c2)C(=O)C1	10.0%	16.4%	-3.0%	28.2µM*	0.1	9.7%
CN(C)c1ccc(P(=O)(OC2CCCCC2)C(O)c2ccncc2)cc1 (configuration not stated)	5.5%	27.5%	22.4µM*	.	3.4	2.1%
COc1cccc2c1CCC1=CC(=O)CC[C@@]12C	24.0%	.	4.3%	?	-3.8	5.4%
Cc1ccc(-c2ccc(NC(=O)C3C4C=CC(C4)C3C(=O)O)cc2)o1 (configuration not stated)	2.24µM*	-10.6%[46.1 µM]	?	?	3.1	-14.5%
CC1(CN2CCC(n3c(=O)[nH]c4ccccc43)CC2)OCc2ccccc2-n2cccc21 (configuration not stated)	-7.6%	.	.	7.3%	-0.3	-2.0%
Cc1cc(C)c2nc(-c3ccccn3)cc(C(=O)NCc3ccc(S(N)(=O)=O)cc3)c2c1	1.3%	-20.1%	?	?	2.3	32.6%
O=C(NC(=S)N1CCCC1)c1ccc(Cl)cc1	8.9%	.	.	.	.	.
COc1ccc(C(=O)/C=C2/C(=O)Nc3ccccc32)cc1	-0.7%	.	.	.	-0.1	.
COc1ccccc1C(=O)C1CCCN(C(=O)c2cc(CC(C)C)nc(C)n2)C1 (configuration not stated)	-5.6%	-5.3%	-9.6%	-5.5%	3.2	-8.6%
CN1C(=O)c2cccc3c(S(N)(=O)=O)ccc1c23	10.7%	.	.	.	-0.6	.
COc1cc(/C=C2/C(=O)NN(c3ccc(Cl)cc3)C2=O)ccc1OC(=O)c1ccco1	?	-37.4%	-5.6%	?	10.5	6.5%
Cc1ccc(OCCn2c(Br)nc3c2c(=O)n(C)c(=O)n3C)cc1	6.9%	-2.2%[46.1 µM]	-7.4%	0.3%	-49.9*	3.1%
O=C1C2C3C=CC(CO)(O3)C2C(=O)N1c1ccccc1-c1ccccc1 (configuration not stated)	1.12µM*	6.31µM*	-1.0%	1.12µM*	-2.8	-26.7%
COC(=O)c1cc2oc3ccccc3c2n1Cc1ccccn1	39.8µM*	-19.5%[46.1 µM]	?	?	-7.2	-10.4%

Screens from PubChem BioAssay.
